In PubChem BioAssay (EPA / NIEHS):
Several values for one entry are separate records, joined by “and”; a condition that tells them apart may be missing. Identical values can stand only once. More than one record can exist for a structure, and the calls need not agree. Activity calls are given as the source filed them. The calls were made as follows: active = hit-call score of the fitted dose curve at least 0.9, where 1 is the maximum; inactive = score below 0.9.

What follows are compounds tested on Matrix Metallopeptidase 9 (MMP9), MMP9 (gene 4318) (assay: BSK_BE3C_MMP9: BioMAP Diversity Plus: BE3C Assay for Matrix Metallopeptidase 9 (MMP9) Biomarker Activity (AID 2284283)). Settings: primary human bronchial epithelial cells.
Summary of the method: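 BE3C, human bronchial epithelial primary cells; 24 h post-dose; MMP-9 by ELISA; positive fit vs DMSO; SRB (0.1%, TCA-fixed, 560 nm) parallel cytotox.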

| SMILES | outcome | AC50 |
| --- | --- | --- |
| O=C(O)C(F)(OC(F)(F)C(F)(OC(F)(F)C(F)(OC(F)(F)C(F)(F)C(F)(F)F)C(F)(F)F)C(F)(F)F)C(F)(F)F (stereo not given) | inactive | – |
| FC(F)(F)C(F)(F)C(F)(F)C(F)(F)C(F)(F)C(F)(F)CCS | inactive | – |
| C=C(C)C(=O)OCC(F)(F)C(F)(F)C(F)(F)C(F)(F)C(F)(F)C(F)(F)C(F)(F)F | inactive | – |
| FC(F)(F)C(F)(F)C(F)(F)C(F)(F)CCI | inactive | – |
| O=C(O)C(F)(F)C(F)(F)C(F)(F)F | inactive | – |
| N=C(N)C(F)(F)C(F)(F)C(F)(F)C(F)(F)C(F)(F)C(F)(F)C(F)(F)F | inactive | – |
| O=C(O)C(F)(OC(F)(F)C(F)(OC(F)(F)C(F)(F)C(F)(F)F)C(F)(F)F)C(F)(F)F (stereo not given) | inactive | – |
| O=C(O)C(F)(F)C(F)(F)C(F)(F)C(F)(F)C(F)(F)C(F)(F)C(F)(F)C(F)(F)C(F)(F)C(F)(F)C(F)(F)C(F)(F)C(F)(F)F | inactive | 675 nM (active) |
| FC(F)(F)C(F)(F)C(F)(F)N(C(F)(F)C(F)(F)C(F)(F)F)C(F)(F)C(F)(F)C(F)(F)F | inactive | – |
| O=C(O)C=C(C(F)(F)F)C(F)(F)F | inactive | 10800 nM (active) |
| O=C(O)C(F)(F)C(F)(F)F | inactive | – |
| FC(F)(I)C(F)(F)C(F)(F)C(F)(F)I | inactive | 56.5 µM (active) and 55.2 µM (active) |
| OCC(F)(F)C(F)(F)C(F)(F)F | inactive | – |
| FC(F)(F)C(F)(F)C(F)(F)C(F)(F)C(F)(F)C(F)(F)C(F)(F)Br | inactive | – |
| OCC(F)(F)C(F)(F)C(F)(F)C(F)F | inactive | – |
| OCCCC(F)(F)C(F)(F)C(F)(F)C(F)(F)C(F)(F)C(F)(F)C(F)(F)F | – | 47.3 µM (active) and 55.3 µM (active) |
| O=S(=O)(OCC(F)F)C(F)(F)F | inactive | – |
| O=S(=O)(O)C(F)(F)C(F)(F)C(F)(F)C(F)(F)C(F)(F)C(F)(F)C(F)(F)F | inactive | – |
| OCC(F)(F)C(F)(F)C(F)(F)C(F)(F)C(F)(F)C(F)(F)F | inactive | – |
| C=CC(=O)OCC(F)(F)C(F)(F)C(F)(F)C(F)(F)COC(=O)C=C | – | 7.28 µM (active) and 11.8 µM (active) |
| O=C(O)C(F)(F)C(F)(F)C(F)(F)C(F)(F)C(F)(F)C(F)(F)C(F)(F)C(F)(F)C(F)(F)C(F)F | – | 14.2 µM (active) and 10.6 µM (active) |
| C=C(C)C(=O)OCC(F)(F)C(F)(F)C(F)(F)F | inactive | – |
| FC(F)(F)C(F)(F)CNCC(F)(F)C(F)(F)F | inactive | – |
| COC(=O)CCC(F)(F)C(F)(F)C(F)(F)C(F)(F)F | inactive | – |
| CC(C)(C)C(=O)CC(=O)C(F)(F)C(F)(F)C(F)(F)F | inactive | – |
| O=C(O)C(F)(F)C(F)(F)C(F)(F)C(F)(F)C(F)(F)C(F)(F)C(F)(F)C(F)(F)Cl | – | 42.9 µM (active) and 40.4 µM (active) |
| OCC(F)(F)C(F)(F)C(F)(F)C(F)(F)C(F)(F)C(F)F | inactive | – |
